{"source": "PubChem BioAssay (NCI)", "note": "Compounds without any hit were thinned out: in the full panel of roughly 83,000, 20% have a hit.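 Treatment: one concentration, 48 hours, 96-well format. Scoring: percent growth, with anything below 10 considered active.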 Active and inactive are the calls of the source."}
{"tested_on": "SK-MEL-5 melanoma", "assay": "NCI-60 one-dose screen, 48 h (100 = growth as untreated, 0 = no growth, -100 = all killed)", "settings": "10 µM unless noted", "experimental": "Growth inhibition of the SK-MEL-5 human tumor cell line is measured as a screen for anti-cancer activity. Cells are grown in 96 well plates and exposed to the test compound for 48 hours. Compounds are tested at a single concentration, which is 10^-5 M for most compounds. The reported endpoint is percent growth (GI% or GIPRCNT), where numbers from 0 - 100% represent growth inhibition, and numbers from -100% - 0 represent cell death. For example, a value of 40 represents 60% growth inhibition. A value of 0 means no net growth occurred over the course of the experiment. A value of -40 indicates 40% of cells at the beginning of the experiment died by the end of the experiment. A value of -100 means all cells are dead at the end of the experiment.\nNCI-60 Human Tumor Cell Lines Screen was performed using the standard one-dose NCI protocol, which is described in more detail at https://dtp.cancer.gov/discovery_development/nci-60/default.htm.\nCompounds with GIPRCNT values below 10 were considered active. Activity score was based on GIPRCNT using the following formula: […]\nScore is 0 for GIPRCNT values of 100 or above, 50 for GIPRCNT values of 0, and 100 for GIPRCNT values of -100."}
{"smiles": "C=CC[N+]1(CCO)CCN=C1CCCCCCCCCCCCC", "note": "(stereo not given)", "growth": "-95% (active)"}
{"smiles": "CC(C)[C@H]1COC(=O)N1[C@@H]1C(=O)N([C@@H](CCC(=O)N2CCN(C3CCCC3)CC2)C(=O)N[C@@H]2CCCc3ccccc32)[C@@H]1/C=C/c1cccc(Br)c1", "growth": "-82.2% (active)"}
{"smiles": "c1ccc(CSc2ncnc3nc[nH]c23)nc1", "growth": "100% (inactive)"}
{"smiles": "O=C1Nc2ccccc2/C1=C/C(=N/c1nnc(-c2ccc(Cl)cc2)s1)c1ccccc1", "growth": "78.3% (inactive)"}
{"smiles": "COc1cc(NC(N)=NCC(C)(C)COc2ccc(C(F)(F)F)cc2)cnc1C#N", "growth": "26.9% (inactive)"}
{"smiles": "CC[C@@H](C)OC(=O)c1nn(C(C)=O)c2ccccc12", "growth": "94.1% (inactive)"}
{"smiles": "COc1ccc(/C=c2/c(=O)[nH]c3nc4sc(C)c(C)c4c(=O)n23)cc1", "growth": "90.8% (inactive)"}
{"smiles": "CSc1nc2sc3c(c2c(=O)n1-c1ccc(C(C)C)cc1)CCC(=O)C3", "growth": "-79.9% (active)"}
{"smiles": "COC(=O)[C@@H]1CC[C@]2(C)[C@H](CC[C@@H]3O[C@@]32C)[C@@]1(C)CC(=O)c1ccoc1", "growth": "97.4% (inactive)"}
{"smiles": "Cc1cc2cc3cc(C)c(N(C)C)cc3nc2cc1N(C)C", "growth": "28.5% (inactive)"}
{"smiles": "CC(C)Oc1nc2c(c(=O)n(C)c(=O)n2C)n1C", "growth": "104% (inactive)"}
{"smiles": "Cc1ccc2cnc(N)c(C#Cc3cncc(C(=O)Nc4ccc(CN5CCN(C)CC5)c(C(F)(F)F)c4)c3)c2c1", "growth": "-95.6% (active)"}
{"smiles": "COc1cc(C2CC(=O)Nc3c2cnn3Cc2ccco2)cc2c1OCCO2", "note": "(stereo not given)", "growth": "75.5% (inactive)"}
{"smiles": "O=C1O[C@H]([C@H](O)CO)C(O)=C1O", "growth": "104% (inactive)"}
{"smiles": "O=C1Nc2ccccc2C12CC(c1ccc(Cl)cc1)=NN2", "note": "(stereo not given)", "growth": "92.4% (inactive)"}
{"smiles": "Cc1ccc(Nc2c(C(N)=O)cnc3ccc(-c4csc(N)n4)cc23)cc1", "growth": "96.7% (inactive)"}
{"smiles": "COc1ccc(-c2cc(=O)[nH]c3c(OC)c4ccccc4c(OC)c23)cc1", "growth": "18.8% (inactive)"}
{"smiles": "COc1ccccc1-c1ccc2c(N)c(C(=O)c3ccc4c(c3)OCO4)sc2n1", "growth": "56.6% (inactive)"}
{"smiles": "COC1C/C(=N\\O)C2OC(c3ccccc3)OCC2O1", "note": "(stereo not given)", "growth": "102% (inactive)"}
{"smiles": "O=C(CN1CCOCC1)Nc1ccc(Cn2nnc3c2C(=O)c2nnn(Cc4ccc(NC(=O)CN5CCOCC5)cc4)c2C3=O)cc1", "growth": "-86.9% (active)"}
{"smiles": "CN1CCN(Cc2ccc(NC(=O)c3cncc(C#Cc4c(N)ncc5ccc(C#N)cc45)c3)cc2C(F)(F)F)CC1", "growth": "-35.5% (active)"}
{"smiles": "COc1ccc2nc3cc(Cl)ccc3c(N3CCN(c4nccc(Nc5ccc(Cl)cc5)n4)CC3)c2c1", "growth": "86.7% (inactive)"}
{"smiles": "COc1ccc(-c2c3c(nc4n[nH]c(-c5ccc(Cl)cc5)c24)-c2ccccc2C(=O)C3=O)cc1", "growth": "5.41% (active)"}
{"smiles": "CC(C)(C)n1cc(-c2ccnc(NCCCNS(=O)(=O)c3cccc4ccccc34)c2)c(-c2cccc(O)c2)n1", "growth": "-20% (active)"}
{"smiles": "CC1=CC(=O)CC(C)(C)[C@@]1(O)/C=C/[C@@H](C)O", "growth": "97.4% (inactive)"}
{"smiles": "COc1ccc(Cl)cc1Nc1nc(C(F)(F)F)ccc1C(=O)N/N=C/c1cccnc1", "growth": "22.2% (inactive)"}
{"smiles": "COc1c2ccccc2c(OC)c2[nH]c(=O)ccc12", "growth": "-96.7% (active)"}
{"smiles": "CC(C)[C@@H]1CC[C@]2(C(=O)NCCCCN=C(N)N)CC[C@]3(C)[C@H](CC[C@@H]4[C@@]5(C)CCC(=O)C(C)(C)[C@@H]5CC[C@]43C)[C@@H]12", "growth": "20.4% (inactive)"}
{"smiles": "Oc1ccc2c(=S)cc(-c3ccc(Br)cc3)oc2c1O", "growth": "10.9% (inactive)"}
{"smiles": "CC(=O)Oc1cc2cnc3c4cc(OC(C)=O)c(OC(C)=O)cc4ccc3c2cc1OC(C)=O", "growth": "13.1% (inactive)"}
{"smiles": "Cc1cc(Nc2nc(N3CCOCC3)nc3ccccc23)n[nH]1", "growth": "79.9% (inactive)"}
{"smiles": "CCOC(=O)c1cnc2ccc(OC)cc2c1Nc1cccc(S(=O)(=O)NC)c1", "growth": "100% (inactive)"}
{"smiles": "Cc1ccc(NC(=O)c2sc3nc4c(cc3c2N)C(=O)CCC4)cc1C", "growth": "26.9% (inactive)"}
{"smiles": "O=c1c2c3c(sc2n2c(CCl)nnc2n1Cc1ccccc1)CCCC3", "growth": "-96.1% (active)"}
{"smiles": "CCOC(=O)c1cnc2ccc(Br)cc2c1Nc1cccc(S(=O)(=O)NC)c1", "growth": "96.6% (inactive)"}
{"smiles": "C=C1CCC2C3(C)COC(c4ccc(OC)cc4Br)OC3CCC2(C)C1/C=C/C1=CCOC1=O", "note": "(stereo not given)", "growth": "45.3% (inactive)"}
{"smiles": "O=C(O)c1c([N+](=O)[O-])cnc2ccccc12", "growth": "97.4% (inactive)"}
{"smiles": "COc1ccc(-c2cc(/C=C3\\C(=O)Nc4ccc(Cl)cc43)[nH]n2)cc1", "growth": "37.9% (inactive)"}
{"smiles": "COc1ccc(OCC(=O)Nc2ccc(-c3nc4ccccc4s3)cc2C)cc1", "growth": "70.8% (inactive)"}
{"smiles": "O=C1C(Cl)=C(Cl)C(=O)c2c1nc1n2CCCC1", "growth": "98.8% (inactive)"}
